Reference: ChEMBL document CHEMBL3988442, “University of Dundee, Small-Polar-MMV Screening Library” (2021)
The whole screen tested about 66,000 compounds, of which about 960 (1.5%) showed an effect of 50% or more. The sample holds strong results, similar compounds and a random draw of the others, so the mix is not that of the screen.

System: Trypanosoma brucei
Experiment: Trypanosoma brucei 72 hour study
Type: functional, organism-based
Design: scale not given: in the data most compounds retested in dose-response had high values

Cc1ccccc1C(Nc1ncnc2c1CCNC2)c1ccccc1 (centres undefined)
Percent Effect (30 µM, 30.03 µM): -12.11%

Cc1cc(C)n(CC(C)Nc2ncnc3c2CCNC3)n1 (centres undefined)
Percent Effect (30 µM, 30.03 µM): -30.59%

CC(Nc1ncnc2c1CCNC2)c1ccc(C(C)(C)C)cc1 (centres undefined)
Percent Effect (30.3 µM, […]): 90.36%

CC(Nc1ncnc2c1CCNCC2)c1nc2c(s1)CCCC2 (centres undefined)
Percent Effect (30 µM, 30.03 µM): 6.589%

Cc1ccccc1C(CNc1ncnc2c1CCNC2)N(C)C (centres undefined)
Percent Effect (30 µM, 30.03 µM): -30.9%

CC(Nc1ncnc2c1CCNC2)c1ccc2c(c1)CCCC2 (centres undefined)
Percent Effect (30.3 µM, […]): 100.2%

CCCc1ccc(C(C)Nc2ncnc3c2CCNC3)cc1 (centres undefined)
Percent Effect (30.3 µM, […]): 56.69%

CC(C)Nc1ncnc2c1CCNCC2
Percent Effect (30.3 µM, […]): -40.35%

CCOc1ccc(C(C)Nc2ncnc3c2CCNC3)cc1OCC (centres undefined)
Percent Effect (30.3 µM, […]): 2.402%

CCNC(c1ccc(F)cc1)c1cccnc1 (centres undefined)
Percent Effect (30 µM, 30.03 µM): -17.98%

O=C(O)C(F)(F)F.O=C(c1cccs1)N1CC[C@@H](N2CCOCC2)[C@@H]1Cc1ccccc1
Percent Effect (30 µM, 30.03 µM): 16.01%

O=C(O)C(F)(F)F.O=C(O)[C@]12CCCN(CC3CCOC3)C[C@H]1CN(c1ncccn1)C2 (some centres undefined)
Percent Effect (30.3 µM, […]): -92.21%

Cc1cccc(C(=O)N2CCCN(CCCSCC#N)CC2)c1
Percent Effect (30 µM, 30.03 µM): -25.24%

O=C(O)C(F)(F)F.O=C(c1ccccc1)N1CCC[C@]2(C[C@@H](Oc3ncccc3F)CO2)C1
Percent Effect (30 µM, 30.03 µM): -46.98%

CC(C)CC(=O)NCCn1nc(C2CCNC2)c2cccnc21.Cl (centres undefined)
Percent Effect (30.3 µM, […]): 2.604%

CC(=O)N1N=C(c2ccco2)OC1C(=O)N(C)CCc1ccccc1 (centres undefined)
Percent Effect (30.3 µM, […]): -0.7394%
Percent Effect (10 mM, 10 mM as filed; unlikely as a test dose): -39.66%

CC(=O)N1N=C(c2ccco2)OC1C(=O)NCC(C)C (centres undefined)
Percent Effect (30.3 µM, […]): 15.99%
Percent Effect (10 mM, 10 mM as filed; unlikely as a test dose): -43.02%

CC(=O)N1N=C(c2ccco2)OC1C(=O)N(CC(C)C)CC(C)C (centres undefined)
Percent Effect (30.3 µM, […]): 65.41%
Percent Effect (10 mM, 10 mM as filed; unlikely as a test dose): -14.31%

CCCc1nc(N2CCCN(c3ncccn3)CC2)c2cnn(C)c2n1
Percent Effect (30 µM, 30.03 µM): -12.92%

CCCc1nc(N2CCN(Cc3ccccn3)CC2)c2cnn(C)c2n1
Percent Effect (30 µM, 30.03 µM): 36.81%

CCCc1nc(N2CCCN(c3ccncc3)CC2)c2cnn(C)c2n1
Percent Effect (30 µM, 30.03 µM): 59.27%

CC(=O)N1CCC(n2nccc2-c2cnc(N)nc2)CC1
Percent Effect (30.3 µM, […]): -9.866%

Cn1ncc2c(NC3CCCN(C(=O)C4CC4)C3)nc(C(C)(C)C)nc21 (centres undefined)
Percent Effect (30 µM, 30.03 µM): 43.28%

Cn1ncc2c(N[C@H]3CC[C@@H](N)CC3)nc(C(C)(C)C)nc21
Percent Effect (30.3 µM, […]): 99.86%

Cn1ncc2c(N[C@H]3CCCC[C@@H]3O)nc(C(C)(C)C)nc21
Percent Effect (30.3 µM, […]): -1.471%

Cc1cccc(C(=O)N2C[C@@H]3CCN(c4cccnc4)C[C@@H]3C2)c1.O=C(O)C(F)(F)F
Percent Effect (30 µM, 30.03 µM): 1.381%

COCCN1C(=O)CC[C@@H]2[C@H]1CCN2Cc1cccc(C#N)c1.O=C(O)C(F)(F)F
Percent Effect (30.3 µM, […]): -247.8%

CCCN(Cc1ccccc1O)S(=O)(=O)C(C)CC (centres undefined)
Percent Effect (30 µM, 30.03 µM): 101.6%

CCCN(Cc1ccccc1O)S(=O)(=O)N(C)CC
Percent Effect (30 µM, 30.03 µM): -50.11%

CCC(C)S(=O)(=O)N(Cc1ccco1)Cc1ccccc1O (centres undefined)
Percent Effect (30 µM, 30.03 µM): -17.24%

Cl.Nc1ccc(-c2cnc(C3CCCN3)cn2)cn1 (centres undefined)
Percent Effect (30.3 µM, […]): 19.85%

Cc1ccc(N2CCc3sc(C(=O)NCCN4CCCC4)cc32)nn1
Percent Effect (30.3 µM, […]): 54.03%

O=C(NCCN1CCCC1)c1cc2c(s1)CCN2c1ncccn1
Percent Effect (30.3 µM, […]): 35.85%

Cc1ccc(N2CCc3sc(C(=O)N4CCOCC4)cc32)nn1
Percent Effect (30.3 µM, […]): -27.02%

Cc1cc(C(=O)N2CC[C@H]3[C@H](C[C@@H](CN4CCCC4)N3C)C2)c(C)o1.O=C(O)C(F)(F)F.O=C(O)C(F)(F)F
Percent Effect (30.3 µM, […]): -13.25%

Cl.O=C(NCCn1nc(C2CCNC2)c2cccnc21)C1CCC1 (centres undefined)
Percent Effect (30.3 µM, […]): -2.901%

Cc1cc(C)c2c(N3CCN(C(=O)N(C)C)CC3)ncnc2n1
Percent Effect (30 µM, 30.03 µM): -10.57%

Cc1nnc(N2CCCC(C(=O)c3cccc(Cl)c3)C2)o1 (centres undefined)
Percent Effect (30 µM, 30.03 µM): -2.386%

O=C(c1cccc(Cl)c1)C1CCCN(c2nnc(C3CCC3)o2)C1 (centres undefined)
Percent Effect (30 µM, 30.03 µM): 75.84%

O=C(c1cccnc1)C1CCCN(c2nnc(C3CC3)o2)C1 (centres undefined)
Percent Effect (30 µM, 30.03 µM): -35.25%

NCCn1cc(C(=O)N2CCCCCC2c2ccco2)nn1 (centres undefined)
Percent Effect (30 µM, 30.03 µM): -18.67%

Oc1cc(-c2nccs2)nc(C2CCN(Cc3cccs3)CC2)n1
Percent Effect (30.3 µM, […]): -16.93%

Oc1cc(C2CCCN(Cc3cccs3)C2)nc(-c2ccccn2)n1 (centres undefined)
Percent Effect (30.3 µM, […]): 100.2%

Oc1cc(C2CCCCN2Cc2ccsc2)nc(-c2ccncc2)n1 (centres undefined)
Percent Effect (30.3 µM, […]): -12.11%

Cn1ncc2ccc(C3CCCN(Cc4cccs4)C3)nc21 (centres undefined)
Percent Effect (30.3 µM, […]): 11.55%

Oc1cc(C2CCCCN2Cc2cccs2)nc(-c2ccccn2)n1 (centres undefined)
Percent Effect (30.3 µM, […]): 99.61%

Oc1cc(C2CCCCN2Cc2cccs2)nc(-c2ccncc2)n1 (centres undefined)
Percent Effect (30.3 µM, […]): -2.917%

O=C(CCn1cc(Cl)cn1)Nc1ccc2c(c1)OCCO2
Percent Effect (30 µM, 30.03 µM): -17.81%

CN(C)c1ccc(C(=O)N2CCCN(C3CCCCC3)CC2)cn1
Percent Effect (30.3 µM, […]): -15.89%

Cc1ccc(Cc2cnc(C3CCNCC3)cn2)cc1.Cl
Percent Effect (30.3 µM, […]): -22.29%

O=S(=O)(NCC(c1ccsc1)N1CCCCCC1)c1cccs1 (centres undefined)
Percent Effect (30 µM, 30.03 µM): -20.18%

Oc1nc(N2CCOCC2)nc2c1CCN(Cc1ccccc1)CC2
Percent Effect (30.3 µM, […]): -21.1%

Oc1nc(N2CCOCC2)nc2c1CCN(Cc1cccc(F)c1)CC2
Percent Effect (30.3 µM, […]): -14.28%

Oc1nc(N2CCOCC2)nc2c1CCN(Cc1ccc(F)cc1)CC2
Percent Effect (30.3 µM, […]): 100.3%

CC(C)c1nc(CCN(C)c2nccc(N3CCCC(O)C3)n2)no1 (centres undefined)
Percent Effect (30.3 µM, […]): 3.693%

Cc1oncc1C(=O)N1CC[C@H]2[C@H]1CCN2S(C)(=O)=O
Percent Effect (30.3 µM, […]): 97.42%

Cc1oncc1C(=O)N1CC[C@H]2[C@@H]1CCC(=O)N2CC1CC1
Percent Effect (30.3 µM, […]): -43.42%

Cc1cc(C(=O)N2CC[C@H]3[C@H]2CCN3S(C)(=O)=O)c(C)o1
Percent Effect (30.3 µM, […]): -71.76%

Cc1cccc(CN2CCC3(CC2)CC(c2cccnc2)C(=O)N3C)n1.O=C(O)C(F)(F)F.O=C(O)C(F)(F)F (centres undefined)
Percent Effect (30.3 µM, […]): -33.95%

COCC(=O)N1CCC2(CC1)COCCN2Cc1ccc(F)cc1.O=C(O)C(F)(F)F
Percent Effect (30 µM, 30.03 µM): 14.27%

Cc1nc(CC2CCN(Cc3ccc(CCC(C)(C)O)cc3)CC2)no1
Percent Effect (30.3 µM, […]): -0.2557%

Cc1noc2nc(C3CCN(CC4CCCCC4)CC3)cc(C(F)F)c12.Cl
Percent Effect (30.3 µM, […]): 30.15%

CCn1nc(C)c2ccn(CC(=O)NCCCOC)c(=O)c21
Percent Effect (30 µM, 30.03 µM): 9.008%

O=C(c1cccs1)N1C[C@H]2CCC[C@@]2(COCC2CCOCC2)C1
Percent Effect (30 µM, 30.03 µM): 13.05%

O=C(c1ccncn1)N1C[C@H]2CCC[C@@]2(COCC2CCOCC2)C1
Percent Effect (30 µM, 30.03 µM): 54.31%

O=C(O)C(F)(F)F.O=C(c1ccccn1)N1C[C@H]2CCC[C@@]2(COCC2CCOCC2)C1
Percent Effect (30 µM, 30.03 µM): 14.59%

Cc1ccsc1C(=O)N1CCCN(Cc2cscn2)CC1
Percent Effect (10 µM): -20.65%

CN(C)C(=O)[C@H]1CCS(=O)(=O)[C@@H]2CN(c3ncccn3)C[C@H]12
Percent Effect (30.3 µM, […]): -0.441%

COc1ccnc(N2CCN(C(=O)Cc3ccc(C#N)cc3)CC2)n1
Percent Effect (30 µM, 30.03 µM): 4.593%

COc1ccc(CC(=O)N2CCCN(c3ccc(C#N)cc3)CC2)cc1
Percent Effect (30 µM, 30.03 µM): 55.65%

Cc1nc(CC(=O)N2CCCN(c3ccc(C#N)cc3)CC2)cs1
Percent Effect (30 µM, 30.03 µM): 7.071%

CN1C[C@]2(CC[C@@H](C(=O)N3CCOCC3)CC2)Oc2ccccc2C1=O
Percent Effect (30.3 µM, […]): -18.99%

Cc1ccc2[nH]c(C(=O)N3CCC4(CC3)C(=O)NCCN4C)nc2c1
Percent Effect (30 µM, 30.03 µM): 74.91%

Cc1ccc(C(=O)N2CCC3(CC2)C(=O)NCCN3C)cc1O
Percent Effect (30 µM, 30.03 µM): -5.883%

CN1CCNC(=O)C12CCN(C(=O)c1ccc3[nH]c(=O)[nH]c3c1)CC2
Percent Effect (30 µM, 30.03 µM): 29.1%

Cn1cc(C(=O)NCc2cn3c(n2)CN(CC2CCCC2)CC3)cn1.O=C(O)C(F)(F)F.O=C(O)C(F)(F)F
Percent Effect (30 µM, 30.03 µM): -33.28%

Cc1nc(CO[C@@H]2CN(Cc3cccs3)[C@@H]3COC[C@@H]32)cs1.O=C(O)C(F)(F)F
Percent Effect (30 µM, 30.03 µM): -14.66%

Cc1cc(S(C)(=O)=O)c(C)c(S(=O)(=O)N2CCCC(C)C2)c1 (centres undefined)
Percent Effect (30 µM, 30.03 µM): 0.7387%

O=C(O)C(F)(F)F.O=C1COC2(CCN(CC3CC3)CC2)CN1c1cncnc1
Percent Effect (30 µM, 30.03 µM): -12.06%

CS(=O)(=O)NCC(=O)NC(Cc1ccccc1)C1CCCC1 (centres undefined)
Percent Effect (30.3 µM, […]): -60.62%

CS(=O)(=O)CCC(=O)NC(Cc1ccccc1)C1CC1 (centres undefined)
Percent Effect (30.3 µM, […]): 70.04%

Cc1c(NC(=O)CN(C)S(C)(=O)=O)cccc1OC1CCCC1
Percent Effect (30 µM, 30.03 µM): -55.36%

Cc1ccc(CC(NC(=O)CCS(C)(=O)=O)c2ccccn2)cc1 (centres undefined)
Percent Effect (30 µM, 30.03 µM): -49.38%

CN(CC(=O)NC(Cc1ccccc1)C1CCCC1)S(C)(=O)=O (centres undefined)
Percent Effect (30.3 µM, […]): 62.9%

CS(=O)(=O)CCC(=O)NC1CC(c2ccccc2Cl)C1 (centres undefined)
Percent Effect (30 µM, 30.03 µM): -26.6%

CNc1nc(C)c(C(=O)N2C[C@H]3CC[C@@H]2CN(c2cnccn2)C3)s1
Percent Effect (30 µM, 30.03 µM): -23.46%

CC1CN(C)CCN1C(=O)c1cnn(-c2cccc(Cl)c2)c1 (centres undefined)
Percent Effect (30.3 µM, […]): -22.44%
Percent Effect (10 mM, 10 mM as filed; unlikely as a test dose): -40.4%

COCC1CC2(CCN(Cc3ccoc3)CC2)CN1C(C)C.O=C(O)C(F)(F)F.O=C(O)C(F)(F)F (centres undefined)
Percent Effect (30 µM, 30.03 µM): 26.61%

CCN(CC)C(=O)CN1CCc2nc(C3CCNCC3)nc(NC)c2C1.Cl
Percent Effect (30.3 µM, […]): -15.23%

CCC(=O)Nc1ccc2c(c1)C1(CCOCC1)CN2CCOC.O=C(O)C(F)(F)F
Percent Effect (30.3 µM, […]): -49.74%

CN(Cc1ccccc1F)C(=O)Cn1cc(NC(=O)C(C)(C)C)cn1
Percent Effect (30.3 µM, […]): -0.06216%

CC(C)NC(=O)N1CCN(CC2CC2)CC2(CNC(=O)C2)C1.O=C(O)C(F)(F)F (centres undefined)
Percent Effect (30 µM, 30.03 µM): -4.336%

COc1ccccc1C1(CNCc2cccc(O)c2)CCOCC1
Percent Effect (30.3 µM, […]): 15.56%

COc1ccccc1C1(CNCc2cccc(C#N)c2)CCOCC1
Percent Effect (30.3 µM, […]): 67.18%

COc1ccccc1C1(CNCc2ccc(C#N)cc2)CCOCC1
Percent Effect (30.3 µM, […]): 29.93%
